About 83,000 compounds went through this panel and 20% of them were active in at least one assay; those are over-represented in the sample as a whole.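 Values shown are percent growth following 48 h exposure of cells in 96-well plates to a single concentration of compound; below 10 was considered active.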 Values without a mark were called inactive. Active and inactive are the calls of the source.

These results are taken from PubChem BioAssay (NCI).

Some test systems named below: BT-549 breast; MDA-MB-435 melanoma; SW-620 colon; MCF7 breast; HCT-116 colon; HCC-2998 colon; KM12 colon.
Common to all, as to assay: NCI-60 one-dose screen, 48 h (100 = growth as untreated, 0 = no growth, -100 = all killed)
What all share (conditions): 10 µM unless noted

For `COc1cc(Cn2cc(F)c(=O)[nH]c2=O)cc(OC)c1`, the growth with BT-549 breast is 95.4% [50 µM]; with MDA-MB-435 melanoma, 109% [50 µM]; with SW-620 colon, 102% [50 µM]; in the assay with MCF7 breast, 104% [50 µM]; in the assay with HCT-116 colon it was 111% [50 µM]; in the assay with HCC-2998 colon, 114% [50 µM]. Moreover, the growth with KM12 colon is 108% [50 µM].
In the case of `O=C(Nc1ccccc1O)c1ccc(NS(=O)(=O)c2cccc3cccnc23)cc1`, the growth was 55.6% in the assay with BT-549 breast; 32.6% in the assay on MDA-MB-435 melanoma; 30% with SW-620 colon; 42.3% with MCF7 breast; 23.7% in the assay on HCT-116 colon; 57.3% in the assay on HCC-2998 colon. Further, in the assay on KM12 colon, the growth is 74.8%.
As to `COC(=O)c1ccc(C(=O)Nc2ccccc2N)cc1`, the growth in the assay with BT-549 breast was 60%; in the assay on MDA-MB-435 melanoma it was 77.7%; with SW-620 colon, 72.3%; in the assay on MCF7 breast it was 69.2%; in the assay on HCT-116 colon, 75.4%; with HCC-2998 colon, 85.8%. Moreover, the growth in the assay with KM12 colon is 86.3%.
Take `CCCCC(O)Cn1ncc(C(=O)OCC)c1NC(=O)NCc1ccccc1C(F)(F)F` (stereo unspecified): the growth with BT-549 breast is 92%; in the assay with MDA-MB-435 melanoma, 99.5%; with SW-620 colon, 104%; with MCF7 breast it was 94.1%; in the assay on HCT-116 colon it was 89.6%; in the assay with HCC-2998 colon, 108%. For the same molecule, in the assay with KM12 colon, the growth is 101%.
`COc1cc(-c2nc(SC(C)C)nc(Nc3ccccc3C)c2C#N)cc(OC)c1OC`: the growth with BT-549 breast is 109%; with MDA-MB-435 melanoma, 106%; in the assay with SW-620 colon, 104%; with MCF7 breast, 101%; in the assay on HCT-116 colon it was 114%; in the assay with HCC-2998 colon, 106%. Further, the growth with KM12 colon is 104%.
Take `COc1cc(NC(=O)COc2ccccc2)c(C(N)=O)cc1OC`: the growth in the assay on BT-549 breast is 59.5%; in the assay on MDA-MB-435 melanoma it was -77.5% (active); in the assay with SW-620 colon, 26.8%; with MCF7 breast, 17.1%; in the assay on HCT-116 colon, 29.5%; with HCC-2998 colon it was 47.1%. In addition, the growth in the assay on KM12 colon is 29.3%.
Regarding `COc1ccc(/C=C/C(=O)N2CCC(O)CC2)cc1OC1CCCC1`, the growth in the assay with BT-549 breast was 117%; in the assay with MDA-MB-435 melanoma, 103%; in the assay on SW-620 colon, 106%; in the assay with MCF7 breast, 95.4%; with HCT-116 colon it was 106%; in the assay on HCC-2998 colon it was 111%. The growth in the assay on KM12 colon was 105%.
`COc1cc(OCc2cccc(-c3ccc(C(O)c4nccs4)cc3)c2C)cc(OC)c1C=O` (stereo unspecified): the growth in the assay with BT-549 breast was 39.6%; with MDA-MB-435 melanoma it was 30.8%; in the assay with SW-620 colon, 56%; with MCF7 breast, 7.09% (active); in the assay with HCT-116 colon it was 23.1%; in the assay with HCC-2998 colon, 73.9%. The growth in the assay with KM12 colon was 71%.
For `Cc1ccc(NS(=O)(=O)c2ccc(-c3cnc(C4CC4)o3)cc2)cc1`, the growth with BT-549 breast is 40.4%; in the assay with MDA-MB-435 melanoma it was -3.14% (active); with SW-620 colon, 12.4%; with MCF7 breast, 15.6%; in the assay on HCT-116 colon, 11.8%; in the assay with HCC-2998 colon, 69.2%. In addition, the growth in the assay with KM12 colon is 20.5%.
Turning to `COc1ccc(/C=N/NC(=O)c2cnn3c2NC(c2ccccc2)C3)cc1OC1CCCC1` (stereo unspecified), the growth was 93.3% with BT-549 breast; 61.7% in the assay on MDA-MB-435 melanoma; 97.5% in the assay with SW-620 colon; 86.2% in the assay on MCF7 breast; 82% in the assay on HCT-116 colon; 110% in the assay on HCC-2998 colon. In addition, the growth in the assay with KM12 colon is 81.3%.
Turning to `COc1ccc(OC)c(/C=C2\Oc3cc(O)ccc3C2=O)c1`, the growth was 79.8% in the assay with BT-549 breast; 82.7% with MDA-MB-435 melanoma; 92.2% with SW-620 colon; 94.2% in the assay with MCF7 breast; 79.2% in the assay on HCT-116 colon; 99.3% with HCC-2998 colon. The growth in the assay on KM12 colon is 108%.
As to `O=c1c2c(=NCCN3CCCC3)cc3c(=O)n(CCCN4CCOCC4)c(=O)c4ccc(c(O)n1CCCN1CCOCC1)c2c4-3`, the growth is -34.9% (active) with BT-549 breast; -87.9% (active) with MDA-MB-435 melanoma; -15.5% (active) with SW-620 colon; -17.7% (active) in the assay with MCF7 breast; 0.411% (active) with HCT-116 colon; -45.8% (active) in the assay with HCC-2998 colon. Further, the growth in the assay on KM12 colon was -20.9% (active).
Take `CCSc1nnc2c3cc(Br)ccc3n(C)c2n1`: the growth in the assay with BT-549 breast is 95.6%; in the assay on MDA-MB-435 melanoma, 104%; with SW-620 colon it was 103%; with MCF7 breast it was 84.3%; with HCT-116 colon, 95.6%; in the assay with HCC-2998 colon, 111%. The growth in the assay with KM12 colon was 103%.
As to `OB(O)c1ccccc1`, the growth in the assay on BT-549 breast was 96.2%; with MDA-MB-435 melanoma, 109%; in the assay on SW-620 colon, 108%; in the assay with MCF7 breast, 111%; in the assay with HCT-116 colon, 108%; with HCC-2998 colon it was 109%. For the same molecule, the growth with KM12 colon was 107%.
With `N#Cc1c(-c2cccc(F)c2)cc(-c2ccc(Br)s2)[nH]c1=O`, the growth in the assay on BT-549 breast was 65.7%; in the assay with MDA-MB-435 melanoma, -25.8% (active); with SW-620 colon it was 28.6%; with MCF7 breast, 63.4%; with HCT-116 colon it was 30.8%; in the assay with HCC-2998 colon it was 110%. Moreover, the growth in the assay on KM12 colon is 60.1%.
Consider `O=S(=O)(Nc1ccccc1Cl)c1ccc(-c2cnc(C3CC3)o2)cc1`, for which the growth is 49.5% in the assay with BT-549 breast; -35.2% (active) with MDA-MB-435 melanoma; 26.2% with SW-620 colon; 15.7% with MCF7 breast; 22.3% in the assay on HCT-116 colon; 39.9% in the assay with HCC-2998 colon. The growth in the assay with KM12 colon is 20.5%.
Consider `Brc1ccc(Br)nn1`, for which the growth was -69.7% (active) in the assay with BT-549 breast; -96.3% (active) with MDA-MB-435 melanoma; -100% (active) in the assay with SW-620 colon; -72.4% (active) in the assay on MCF7 breast; -97.3% (active) with HCT-116 colon; -53.5% (active) with HCC-2998 colon. Further, the growth with KM12 colon was -50.7% (active).
Regarding `Cc1ccc(S(=O)(=O)N(c2ccc(Cl)cc2)c2ccc(Br)cc2C(=O)O)cc1`, the growth in the assay with BT-549 breast is 134%; with MDA-MB-435 melanoma it was 107%; in the assay with SW-620 colon it was 104%; in the assay with MCF7 breast, 104%; with HCT-116 colon, 113%; in the assay on HCC-2998 colon, 115%. In the assay on KM12 colon, the growth is 108%.
